Experimental data reported in PubChem BioAssay (NCI).
The panel holds about 79,000 compounds, 15% with a hit somewhere; the sample as a whole holds those more often. Unmarked numbers belong to inactive results. The source made the active and inactive calls. No stated cut-off is given here; in the data, active means growth inhibition above about 70%; inactive means the rest.

Experiments:
[1] = NCI Yeast Anticancer Drug Screen. Data for the rad50 strain (AID 155);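 further: 0% = growth of vehicle-only cultures of the same strain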; conditions: S. cerevisiae rad50 strain growth inhibition, hits give high values
Outline: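 Compounds were tested on a yeast strain with an engineered DNA damage repair alteration; the reported value is growth inhibition normalised to vehicle treatment.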

[2] = NCI Yeast Anticancer Drug Screen. Data for the mec2-1 strain (AID 157); conditions: S. cerevisiae mec2-1 strain, hits give high values
Outline: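 Compounds were applied to mec2-1 yeast cells. Their growth was then compared with that of vehicle-treated cultures to give growth inhibition.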

[3] = NCI Yeast Anticancer Drug Screen. Data for the sgs1 mgt1 strain (AID 161);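 further: 0% = growth of cultures given vehicle only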; conditions: S. cerevisiae sgs1 mgt1 strain, hits give high values
Outline: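 Percent growth inhibition was derived by comparing compound-exposed mutant yeast with vehicle-exposed cultures. The strain carries alterations in DNA damage repair.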

[4] = NCI Yeast Anticancer Drug Screen. Data for the cln2 rad14 strain (AID 165);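 further: 0% = growth equal to vehicle treated cultures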; conditions: S. cerevisiae cln2 rad14 strain, hits give high values
Outline: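 Strain: cln2 rad14 yeast, altered in cell cycle control and DNA damage repair. Read-out: growth inhibition vs vehicle.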

[5] = NCI Yeast Anticancer Drug Screen. Data for the bub3 strain (AID 167); conditions: S. cerevisiae bub3 mutant strain, hits give high values
Outline: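 Growth of a checkpoint-deficient yeast mutant is measured after compound exposure. Values represent inhibition relative to vehicle.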

[6] = NCI Yeast Anticancer Drug Screen. Data for the mlh1 rad18 strain (AID 175); conditions: S. cerevisiae mlh1 rad18 strain growth inhibition, hits give high values
Outline: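 A repair-deficient yeast strain is exposed to test compound, and growth is scored relative to vehicle-treated controls.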

[7] = at 5.0 µM (retest, dose inferred, filed as 0.5)
[8] = at 50.0 µM (retest, dose inferred, filed as 5.0)

SMILES | growth inhibition [1, 7] | growth inhibition [1, 8] | growth inhibition ([1]; at 50.0 µM) | growth inhibition [2, 7] | growth inhibition [2, 8] | growth inhibition ([2]; at 50.0 µM) | growth inhibition [3, 7] | growth inhibition [3, 8] | growth inhibition ([3]; at 50.0 µM) | growth inhibition [4, 7] | growth inhibition [4, 8] | growth inhibition ([4]; at 50.0 µM) | growth inhibition [5, 7] | growth inhibition [5, 8] | growth inhibition ([5]; at 50.0 µM) | growth inhibition [6, 7] | growth inhibition [6, 8] | growth inhibition ([6]; at 50.0 µM)
COc1ccc2c(c1)c1c(C)c3cnccc3c(C)c1n2CCCN | 9% | 44% | 74% (active) | 28% | -17% | 27.9% | 2% | 13% | 29.3% | 10% | -9% | -24.1% | 13% | -10% | 46.1% | 9% | 18% | 77.5% (active)
O=C(O)Cc1cccc(O)c1 | 0% | -3% | 10.5% | 3% | -1% | 41.9% | -3% | -4% | -1.9% | -8% | 1% | 35.1% | -1% | 1% | 5.8% | 0% | -3% | -0.1%
CCCC(C)(O)C(C)CC (configuration not stated) | 2% | 5% | 19.1% | 0% | -1% | 9.3% | -1% | 0% | -0.85% | -3% | -8% | -6.9% | -3% | 8% | 2.45% | -2% | 0% | 7.7%
CCCCCCCCCCCC(=O)OCCN(CC)CC | 3% | 99% (active) | 95.8% (active) | -1% | 99% (active) | 98.6% (active) | 4% | 99% (active) | 65.5% | 0% | 99% (active) | 97.9% (active) | -3% | 98% (active) | 93.2% (active) | -2% | 99% (active) | 98% (active)
S=c1ncc2c([nH]1)C1c3ccccc3C2c2ccccc21 | -9% | 98% (active) | 86% (active) | -6% | 98% (active) | 92% (active) | 2% | 98% (active) | 90.1% (active) | 27% | 99% (active) | 88% (active) | 16% | 98% (active) | 92.4% (active) | -1% | 98% (active) | 90.5% (active)
Oc1c(Br)cc(Br)c2cccnc12 | 93% (active) | 97% (active) | 98.7% (active) | 35% | 97% (active) | 98.9% (active) | 88% (active) | 97% (active) | 98.5% (active) | 82% (active) | 97% (active) | 97.3% (active) | 28% | 88% (active) | 98.3% (active) | 96% (active) | 96% (active) | 98.4% (active)
CCCOC1(C)CC(c2cc(OC)c(OC)c(OC)c2)c2cc3c(cc2O1)OCO3 (configuration not stated) | 5% | 96% (active) | 5.1% | 5% | 100% (active) | 7.75% | 5% | 99% (active) | -2.6% | 4% | 99% (active) | 34.7% | 5% | 99% (active) | 3.15% | 2% | 99% (active) | 18.9%
C#CC(CC(C)CC(C)(C)C)NC (configuration not stated) | 2% | 91% (active) | 97.2% (active) | 2% | 58% | 85.5% (active) | 0% | 97% (active) | 96.8% (active) | 7% | 53% | 76% (active) | 2% | 86% (active) | 92.3% (active) | 1% | 73% (active) | 96% (active)
O=[N+]([O-])C(=C(Nc1ccccc1)Nc1ccccc1)/C(Cl)=C(\Cl)Br | -7% | 99% (active) | 98.7% (active) | 11% | 99% (active) | 99.5% (active) | 6% | 99% (active) | 99.3% (active) | 22% | 99% (active) | 99.3% (active) | -11% | 99% (active) | 99.2% (active) | 32% | 99% (active) | 99.2% (active)
Cc1ccc([P+](CCN2C(=O)c3ccccc3C2=O)(c2ccc(C)cc2)c2ccc(C)cc2)cc1 | 77% (active) | 98% (active) | 89.8% (active) | 72% (active) | 99% (active) | 90.3% (active) | 89% (active) | 99% (active) | 90.5% (active) | 71% (active) | 99% (active) | 87.9% (active) | 86% (active) | 99% (active) | 90.5% (active) | 64% | 98% (active) | 87.7% (active)
C[C@]12CC[C@H]3[C@@H](CCC4=CC(=O)CC[C@@]43C)[C@@H]1CC[C@@H]2C(=O)C=O | 19% | 42% | 67.2% | 6% | 36% | 52.6% | 16% | 61% | 71% (active) | 5% | 21% | 39% | 1% | 17% | 41.2% | 27% | 74% (active) | 56.2%
CC(O)c1cc(-c2ccc(Cl)cc2)nc2ccccc12 (configuration not stated) | 12% | 97% (active) | 97.8% (active) | 4% | 98% (active) | 97.2% (active) | 6% | 98% (active) | 98% (active) | 14% | 98% (active) | 97.2% (active) | 1% | 98% (active) | 97.8% (active) | -1% | 97% (active) | 96.5% (active)
Cc1ccc2c(c1)NC(=O)C(N=[N+]=[N-])(c1ccccc1)C2=O (configuration not stated) | -25% | 97% (active) | 89.8% (active) | -2% | 93% (active) | 91.3% (active) | -1% | 97% (active) | 90.2% (active) | 10% | 71% (active) | 91.3% (active) | -7% | 98% (active) | 92.3% (active) | -4% | 98% (active) | 70.4% (active)
O=C1/C(=C/c2ccccc2)CN(C(=O)C(F)(F)F)C/C1=C\c1ccccc1 | 63% | 84% (active) | 65.3% | 43% | 80% (active) | 40% | 52% | 94% (active) | 46% | 41% | 78% (active) | 42.2% | 53% | 93% (active) | 55.1% | 66% | 92% (active) | 53.6%
Cc1ccc(C(=O)C(CN(C)C)CN(C)C)cc1 | 16% | 41% | 83.7% (active) | 12% | 63% | 92.3% (active) | 20% | 76% (active) | 88.5% (active) | 17% | 39% | 73.2% (active) | 16% | 65% | 88.7% (active) | 14% | 72% (active) | 88% (active)
COc1ccc(C(=O)C2=C(C)Nc3ccc(Br)cc3S2)cc1 | -2% | 27% | 4.55% | -2% | 20% | 14.1% | -12% | 44% | -4.7% | -8% | 16% | -3.4% | -9% | 38% | -0.3% | -7% | 23% | 12.4%
O=C(O)c1ccc(OCc2ccccc2)c(Cl)c1 | 16% | 36% | 52.8% | 22% | 44% | 25.5% | 11% | 38% | 30.9% | -8% | 39% | 54.2% | 3% | 17% | 38.2% | 12% | 47% | 59.1%
O=C(/C=C/C(=N\Nc1ccccc1)c1ccccc1)c1ccccc1 | 21% | 90% (active) | 37.9% | 23% | 99% (active) | 13.9% | 27% | 96% (active) | 26.4% | 46% | 98% (active) | 30.9% | 67% | 99% (active) | 21.5% | 47% | 95% (active) | 72% (active)
CC1C(=O)C(Br)CC2C1(C)CCC1C2(C)CCC2(C)C3CC(C)(C)CCC3(C)CCC12C (configuration not stated) | 6% | -1% | 25.7% | 5% | 3% | 6.25% | 8% | -13% | 4.2% | 7% | 6% | 64.5% | 6% | 5% | 85% (active) | -2% | 0% | 0.3%
